Records with an inconclusive call do not appear. Entries that show only a call come without a potency. Values without a mark were called inactive. Active and inactive are the calls of the source. Calls follow the shape of the full dose curve; tested in HEK293 reporter line.

The nature of one test: qHTS for Inhibitors of the Functional Ribonucleoprotein Complex (vRNP) of Lassa (LASV) Arenavirus: LASV Primary Screen - GLuc reporter signal (AID 1347082). Also: nearly all actives have a fitted effect of over 60% in size. The note with it: LASV minigenome vRNP, Gaussia luciferase reporter; series mostly up to 57.5 µM. Background: Quantitative high-throughput screening tests each substance at several concentrations.
As to `O=C(O)Cc1cccc(-c2cc(CCCCCCc3ccc(O[C@H]4O[C@H](CO)[C@@H](O)[C@H](O)[C@@H]4O)c(-c4cccc(CC(=O)O)c4)c3)ccc2O[C@H]2O[C@H](CO)[C@@H](O)[C@H](O)[C@@H]2O)c1`, the activity change, negative = inhibition was 1.7% [at 0.757 µM].

Take `NC(=O)N[C@@H](CCC(=O)O)C(=O)O`: the Potency entry was “inactive”.

`Nc1ccn([C@@H]2CS[C@H](CO)O2)c(=O)n1`: the Potency result is “inactive”.

Take `Cn1cc(S(C)=O)c(=O)c2ccc(F)cc21` (stereo not drawn): the Potency result was “inactive”.

Regarding `Oc1ccccc1-c1nnco1`, the Potency result was “inactive”.

With `O=C(O)c1cc(=O)[nH]c(=O)[nH]1`, the Potency entry is “inactive”.

With `CC1(C)OC(=O)NC1=O`, the Potency entry is “inactive”.

As to `O=C(Oc1ccccc1)c1ccccc1O`, the Potency result is “inactive”.

For the compound `CC(C)(C)NC[C@H](O)COc1nsnc1N1CCOCC1`, the Potency entry is “inactive”.

As for `CCCCCC=CCC=CCCCCCCCC(=O)OCC`, the Potency entry was “inactive”.

With `CC1CC(OC(=O)c2ccccc2O)CC(C)(C)C1` (stereo not drawn), the Potency entry is “inactive”.

Take `Cc1ccc(C(=O)c2ccc(CC(=O)O)n2C)cc1`: the Potency result is “inactive”.

Turning to `O=C(C1CCCCC1)N1CC(=O)N2CCCc3ccccc3C2C1` (stereo not drawn), the Potency entry was “inactive”.

For `O=C(Nc1ccc(Cl)c(Cl)c1)C1CC1`, the Potency entry was “inactive”.

Turning to `CC(C)=CCC1C(=O)N(c2ccccc2)N(c2ccccc2)C1=O`, the Potency entry was “inactive”.

As to `CC(C)NCC(O)c1cc(O)cc(O)c1` (stereo not drawn), the Potency entry was “inactive”.

As for `NS(=O)(=O)c1cc2c(cc1Cl)NC(CC1CCCC1)NS2(=O)=O` (stereo not drawn), the Potency entry was “inactive”.

Take `Nc1ccc(S(=O)(=O)c2ccc(N)cc2)cc1`: the Potency entry is “inactive”.

With `CCCCCCCCCCCCCCCCCC(=O)OCC(O)CO` (stereo not drawn), the Potency entry is “inactive”.

In the case of `Cc1c[nH]c2ccccc12`, the Potency result was “inactive”.

Regarding `CC(=O)Nc1ccc(CC(=O)O)cc1`, the Potency entry is “inactive”.

With `NNC(=O)c1ccncc1`, the Potency result was “inactive”.

Turning to `CC(=O)O[C@@H]1CC2C3CCc4cc(OC(=O)c5ccccc5)ccc4C3CCC2(C)[C@H]1OC(C)=O` (stereo partly drawn), the Potency result is “inactive”.

On to `Oc1ccc(Cl)c2cccnc12`, for which the Potency result is “inactive”.

`CC(=O)Nc1ccccc1`: the Potency entry is “inactive”.

Regarding `C[C@H]1C[C@H](O)c2ccsc2S1(=O)=O`, the Potency entry was “inactive”.

`CCCCC(CC)CN1CN(CC(CC)CCCC)CC(C)(N)C1` (stereo not drawn): the Potency result was “inactive”.

In the case of `COc1cc(/C=C/C(=O)O[C@H]2CC[C@]34C[C@]35CC[C@]3(C)[C@@H]([C@H](C)CCC=C(C)C)CC[C@@]3(C)[C@@H]5CC[C@H]4C2(C)C)ccc1O`, the Potency result is “inactive”.

For the compound `CC(O)CN(CCN(CC(C)O)CC(C)O)CC(C)O` (stereo not drawn), the Potency result was “inactive”.

Regarding `CC1(COc2ccc(CC3SC(=O)NC3=O)cc2)CCCCC1` (stereo not drawn), the Potency entry was “inactive”.

As for `Cc1noc(NS(=O)(=O)c2ccc(N)cc2)c1C`, the Potency entry was “inactive”.

On to `CC(C)Cn1cnc2c(N)nc3ccccc3c21`, for which the Potency entry was “inactive”.

Turning to `CC(=O)N(CC(O)CO)c1c(I)c(C(=O)NCCO)c(I)c(C(=O)NCC(O)CO)c1I` (stereo not drawn), the Potency result is “inactive”.

Regarding `CC(=O)OC(C)C[N+](C)(C)C` (stereo not drawn), the Potency entry was “inactive”.

Regarding `CC[C@H](C)C(=O)O[C@H]1C[C@H](O)C=C2C=C[C@H](C)[C@H](CC[C@@H](O)C[C@@H](O)CC(=O)O)[C@H]21`, the Potency result was “inactive”.

For `Nc1ccc(C(=O)O)cc1`, the Potency entry was “inactive”.

Regarding `O=C(O)CN1C(=O)c2cccc3cccc(c23)C1=O`, the Potency entry is “inactive”.

`O=C1OC(CN2CCOCC2)CN1/N=C/c1ccc([N+](=O)[O-])o1` (stereo not drawn): the Potency result is “inactive”.

On to `Nc1ncnc2c1ncn2Cc1c(F)cccc1Cl`, for which the Potency entry was “inactive”.

The nature of the next test: qHTS for Inhibitors of the Functional Ribonucleoprotein Complex (vRNP) of Lassa (LASV) Arenavirus: Viability assay - alamar blue signal for LASV Primary Screen (AID 1347083). Also: nearly all actives have a fitted effect of over 80% in size. The note with it: cell viability, alamar blue fluorescence (LASV minigenome counter-screen); series mostly up to 57.5 µM.
As for `O=C(O)Cc1cccc(-c2cc(CCCCCCc3ccc(O[C@H]4O[C@H](CO)[C@@H](O)[C@H](O)[C@@H]4O)c(-c4cccc(CC(=O)O)c4)c3)ccc2O[C@H]2O[C@H](CO)[C@@H](O)[C@H](O)[C@@H]2O)c1`, the activity change, negative = reduced viability is 10.5% [at 0.757 µM].

On to `NC(=O)N[C@@H](CCC(=O)O)C(=O)O`, for which the Potency entry is “inactive”.

`Nc1ccn([C@@H]2CS[C@H](CO)O2)c(=O)n1`: the Potency entry is “inactive”.

Regarding `Cn1cc(S(C)=O)c(=O)c2ccc(F)cc21` (stereo not drawn), the Potency entry is “inactive”.

For the compound `Oc1ccccc1-c1nnco1`, the Potency result was “inactive”.

Regarding `O=C(O)c1cc(=O)[nH]c(=O)[nH]1`, the Potency entry is “inactive”.

For the compound `CC1(C)OC(=O)NC1=O`, the Potency result was “inactive”.

Regarding `O=C(Oc1ccccc1)c1ccccc1O`, the Potency result is “inactive”.

As to `CC(C)(C)NC[C@H](O)COc1nsnc1N1CCOCC1`, the Potency result is “inactive”.

As to `CCCCCC=CCC=CCCCCCCCC(=O)OCC`, the Potency entry is “inactive”.

In the case of `CC1CC(OC(=O)c2ccccc2O)CC(C)(C)C1` (stereo not drawn), the Potency result is “inactive”.

For `Cc1ccc(C(=O)c2ccc(CC(=O)O)n2C)cc1`, the Potency result is “inactive”.

Consider `O=C(C1CCCCC1)N1CC(=O)N2CCCc3ccccc3C2C1` (stereo not drawn), for which the Potency entry is “inactive”.

Turning to `O=C(Nc1ccc(Cl)c(Cl)c1)C1CC1`, the Potency entry is “inactive”.

On to `CC(C)=CCC1C(=O)N(c2ccccc2)N(c2ccccc2)C1=O`, for which the Potency entry is “inactive”.

Consider `CC(C)NCC(O)c1cc(O)cc(O)c1` (stereo not drawn), for which the Potency entry is “inactive”.

As to `NS(=O)(=O)c1cc2c(cc1Cl)NC(CC1CCCC1)NS2(=O)=O` (stereo not drawn), the Potency result was “inactive”.

In the case of `Nc1ccc(S(=O)(=O)c2ccc(N)cc2)cc1`, the Potency result was “inactive”.

In the case of `CCCCCCCCCCCCCCCCCC(=O)OCC(O)CO` (stereo not drawn), the Potency result was “inactive”.

In the case of `Cc1c[nH]c2ccccc12`, the Potency result was “inactive”.

As for `CC(=O)Nc1ccc(CC(=O)O)cc1`, the Potency entry is “inactive”.

Consider `NNC(=O)c1ccncc1`, for which the Potency entry was “inactive”.

Regarding `CC(=O)O[C@@H]1CC2C3CCc4cc(OC(=O)c5ccccc5)ccc4C3CCC2(C)[C@H]1OC(C)=O` (stereo partly drawn), the Potency entry is “inactive”.

Turning to `Oc1ccc(Cl)c2cccnc12`, the Potency entry was “inactive”.

Take `CC(=O)Nc1ccccc1`: the Potency entry was “inactive”.

As to `C[C@H]1C[C@H](O)c2ccsc2S1(=O)=O`, the Potency entry was “inactive”.

For the compound `CCCCC(CC)CN1CN(CC(CC)CCCC)CC(C)(N)C1` (stereo not drawn), the Potency entry was “inactive”.

On to `COc1cc(/C=C/C(=O)O[C@H]2CC[C@]34C[C@]35CC[C@]3(C)[C@@H]([C@H](C)CCC=C(C)C)CC[C@@]3(C)[C@@H]5CC[C@H]4C2(C)C)ccc1O`, for which the Potency entry is “inactive”.

For `CC(O)CN(CCN(CC(C)O)CC(C)O)CC(C)O` (stereo not drawn), the Potency entry was “inactive”.

As for `CC1(COc2ccc(CC3SC(=O)NC3=O)cc2)CCCCC1` (stereo not drawn), the Potency entry is “inactive”.

Regarding `Cc1noc(NS(=O)(=O)c2ccc(N)cc2)c1C`, the Potency entry is “inactive”.

Turning to `CC(C)Cn1cnc2c(N)nc3ccccc3c21`, the Potency result was “inactive”.

Take `CC(=O)N(CC(O)CO)c1c(I)c(C(=O)NCCO)c(I)c(C(=O)NCC(O)CO)c1I` (stereo not drawn): the Potency entry was “inactive”.

Regarding `CC(=O)OC(C)C[N+](C)(C)C` (stereo not drawn), the Potency entry was “inactive”.

For `CC[C@H](C)C(=O)O[C@H]1C[C@H](O)C=C2C=C[C@H](C)[C@H](CC[C@@H](O)C[C@@H](O)CC(=O)O)[C@H]21`, the Potency result is “inactive”.

For the compound `Nc1ccc(C(=O)O)cc1`, the Potency entry was “inactive”.

Regarding `O=C(O)CN1C(=O)c2cccc3cccc(c23)C1=O`, the Potency result was “inactive”.

For `O=C1OC(CN2CCOCC2)CN1/N=C/c1ccc([N+](=O)[O-])o1` (stereo not drawn), the Potency result is “inactive”.

In the case of `Nc1ncnc2c1ncn2Cc1c(F)cccc1Cl`, the Potency entry was “inactive”.

Values taken from PubChem BioAssay (NCATS).
